# Tests used:
# [1] = biological target: T1, Inhibitor of nuclear factor kappa-B kinase subunit epsilon (Homo sapiens) (UniProt Q14164); conditions: at 1 µM;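 note: reported values are averaged percent inhibition figures against human IKKε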
# T1 sequence (whole entry): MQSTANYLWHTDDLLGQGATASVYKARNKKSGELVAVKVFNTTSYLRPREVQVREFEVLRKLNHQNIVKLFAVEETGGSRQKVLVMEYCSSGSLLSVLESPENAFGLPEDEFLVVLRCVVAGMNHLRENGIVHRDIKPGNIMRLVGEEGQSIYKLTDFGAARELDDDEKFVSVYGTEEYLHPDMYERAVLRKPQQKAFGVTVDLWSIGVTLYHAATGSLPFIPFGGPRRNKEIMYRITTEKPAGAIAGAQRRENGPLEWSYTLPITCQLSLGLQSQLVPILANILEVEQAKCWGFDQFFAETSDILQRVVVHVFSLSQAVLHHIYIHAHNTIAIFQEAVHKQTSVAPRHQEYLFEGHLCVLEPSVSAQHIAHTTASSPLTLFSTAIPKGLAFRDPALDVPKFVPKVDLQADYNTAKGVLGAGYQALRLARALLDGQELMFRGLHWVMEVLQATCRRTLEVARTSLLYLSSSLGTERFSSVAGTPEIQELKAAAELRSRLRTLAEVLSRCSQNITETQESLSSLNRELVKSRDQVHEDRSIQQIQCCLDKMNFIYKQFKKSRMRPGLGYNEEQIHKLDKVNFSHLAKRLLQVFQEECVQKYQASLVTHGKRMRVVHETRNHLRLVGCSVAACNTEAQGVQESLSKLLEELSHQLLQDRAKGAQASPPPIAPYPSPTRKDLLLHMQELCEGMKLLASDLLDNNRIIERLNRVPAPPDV
# [2] = biological target: T2, Serine/threonine-protein kinase Nek1 (Homo sapiens) (UniProt Q96PY6); conditions: at 0.1 µM
# T2 sequence (whole entry): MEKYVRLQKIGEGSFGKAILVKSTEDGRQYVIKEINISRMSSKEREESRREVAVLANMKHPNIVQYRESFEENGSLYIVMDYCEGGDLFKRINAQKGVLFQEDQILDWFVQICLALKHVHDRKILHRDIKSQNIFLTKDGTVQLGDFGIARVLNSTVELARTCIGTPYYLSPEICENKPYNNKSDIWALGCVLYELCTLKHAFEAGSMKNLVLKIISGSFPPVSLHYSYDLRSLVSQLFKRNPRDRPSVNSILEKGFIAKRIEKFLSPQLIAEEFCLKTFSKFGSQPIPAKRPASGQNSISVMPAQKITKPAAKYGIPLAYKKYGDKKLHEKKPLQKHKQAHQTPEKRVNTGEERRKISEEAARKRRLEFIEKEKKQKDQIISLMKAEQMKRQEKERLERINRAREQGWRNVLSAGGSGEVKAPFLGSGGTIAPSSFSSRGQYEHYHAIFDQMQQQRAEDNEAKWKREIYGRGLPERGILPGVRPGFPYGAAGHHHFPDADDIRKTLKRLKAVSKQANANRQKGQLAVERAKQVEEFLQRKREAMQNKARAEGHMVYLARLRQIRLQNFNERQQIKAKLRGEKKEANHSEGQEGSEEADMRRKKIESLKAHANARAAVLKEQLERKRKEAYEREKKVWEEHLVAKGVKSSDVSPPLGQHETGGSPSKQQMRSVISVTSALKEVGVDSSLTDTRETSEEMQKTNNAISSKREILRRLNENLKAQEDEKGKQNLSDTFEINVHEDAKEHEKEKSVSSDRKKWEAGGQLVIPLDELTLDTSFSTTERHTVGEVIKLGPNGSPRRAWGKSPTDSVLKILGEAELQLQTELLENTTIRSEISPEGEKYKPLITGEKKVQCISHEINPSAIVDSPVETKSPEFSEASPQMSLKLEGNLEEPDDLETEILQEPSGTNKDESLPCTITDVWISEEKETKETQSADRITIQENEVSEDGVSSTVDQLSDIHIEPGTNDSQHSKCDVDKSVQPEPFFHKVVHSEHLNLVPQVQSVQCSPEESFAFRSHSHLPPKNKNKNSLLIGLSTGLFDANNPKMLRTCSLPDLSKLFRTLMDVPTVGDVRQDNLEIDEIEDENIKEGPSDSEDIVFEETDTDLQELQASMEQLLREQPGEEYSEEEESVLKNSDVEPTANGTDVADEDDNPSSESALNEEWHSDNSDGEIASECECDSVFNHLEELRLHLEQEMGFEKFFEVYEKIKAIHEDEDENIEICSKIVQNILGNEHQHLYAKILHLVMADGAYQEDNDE
# [3] = biological target: T2, Serine/threonine-protein kinase Nek1 (Homo sapiens); conditions: at 1 µM
# [4] = biological target: T3, Serine/threonine-protein kinase Nek2 (Homo sapiens) (UniProt P51955); conditions: at 0.1 µM
# T3 sequence (whole entry): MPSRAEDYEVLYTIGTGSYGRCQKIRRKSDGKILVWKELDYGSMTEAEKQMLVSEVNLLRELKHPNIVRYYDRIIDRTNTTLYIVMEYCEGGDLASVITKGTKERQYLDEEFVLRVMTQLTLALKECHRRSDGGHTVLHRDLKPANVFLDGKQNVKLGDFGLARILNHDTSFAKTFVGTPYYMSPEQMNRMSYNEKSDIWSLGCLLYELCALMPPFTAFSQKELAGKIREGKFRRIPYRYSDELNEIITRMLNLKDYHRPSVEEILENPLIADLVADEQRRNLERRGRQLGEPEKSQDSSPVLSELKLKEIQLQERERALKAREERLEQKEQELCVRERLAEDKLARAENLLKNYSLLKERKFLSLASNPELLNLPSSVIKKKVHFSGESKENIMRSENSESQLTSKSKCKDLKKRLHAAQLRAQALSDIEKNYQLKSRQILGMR
# [5] = biological target: T3, Serine/threonine-protein kinase Nek2 (Homo sapiens); conditions: at 1 µM
# [6] = biological target: Serine/threonine-protein kinase Nek6 (Homo sapiens) (UniProt Q9HC98); conditions: at 0.1 µM
# [7] = biological target: Serine/threonine-protein kinase Nek6 (Homo sapiens) (UniProt Q9HC98); conditions: at 1 µM
# [8] = biological target: Serine/threonine-protein kinase Nek7 (Homo sapiens) (UniProt Q8TDX7); conditions: at 0.1 µM
# [9] = biological target: Serine/threonine-protein kinase Nek7 (Homo sapiens) (UniProt Q8TDX7); conditions: at 1 µM
# [10] = biological target: T4, Serine/threonine-protein kinase Nek9 (Homo sapiens) (UniProt Q8TD19); conditions: at 0.1 µM
# T4 sequence (whole entry): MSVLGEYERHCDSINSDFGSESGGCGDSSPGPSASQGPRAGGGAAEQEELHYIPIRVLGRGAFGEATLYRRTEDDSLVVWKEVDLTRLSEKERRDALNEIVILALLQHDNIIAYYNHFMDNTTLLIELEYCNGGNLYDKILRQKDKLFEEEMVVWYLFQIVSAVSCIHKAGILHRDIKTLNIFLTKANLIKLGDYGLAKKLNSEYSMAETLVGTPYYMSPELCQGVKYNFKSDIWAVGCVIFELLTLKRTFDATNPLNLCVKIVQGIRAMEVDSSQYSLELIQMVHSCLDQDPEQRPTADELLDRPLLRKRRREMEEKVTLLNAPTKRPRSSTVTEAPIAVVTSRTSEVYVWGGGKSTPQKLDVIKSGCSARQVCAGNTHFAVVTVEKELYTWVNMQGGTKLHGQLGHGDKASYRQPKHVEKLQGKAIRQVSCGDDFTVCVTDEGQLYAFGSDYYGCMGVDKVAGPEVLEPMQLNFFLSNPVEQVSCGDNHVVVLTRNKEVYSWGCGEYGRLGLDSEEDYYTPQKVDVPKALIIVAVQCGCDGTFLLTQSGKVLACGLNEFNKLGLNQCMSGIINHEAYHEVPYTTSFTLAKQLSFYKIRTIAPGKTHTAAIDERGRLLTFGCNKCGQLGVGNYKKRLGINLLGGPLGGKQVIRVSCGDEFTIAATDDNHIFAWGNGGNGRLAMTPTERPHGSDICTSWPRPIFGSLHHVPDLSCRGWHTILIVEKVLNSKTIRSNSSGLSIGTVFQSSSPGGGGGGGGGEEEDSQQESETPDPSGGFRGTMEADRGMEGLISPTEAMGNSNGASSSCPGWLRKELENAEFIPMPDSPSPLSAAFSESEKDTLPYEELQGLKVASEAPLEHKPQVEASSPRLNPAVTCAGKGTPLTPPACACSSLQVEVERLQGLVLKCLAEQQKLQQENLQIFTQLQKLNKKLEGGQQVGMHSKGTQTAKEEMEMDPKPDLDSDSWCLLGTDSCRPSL
# [11] = biological target: T4, Serine/threonine-protein kinase Nek9 (Homo sapiens); conditions: at 1 µM
# [12] = biological target: Serine/threonine-protein kinase PLK1 (Homo sapiens) (UniProt P53350); conditions: at 0.1 µM
# [13] = biological target: Serine/threonine-protein kinase PLK1 (Homo sapiens) (UniProt P53350); conditions: at 1 µM
# [14] = biological target: T5, Dual specificity protein kinase TTK (Homo sapiens) (UniProt P33981); conditions: at 0.1 µM
# T5 sequence (whole entry): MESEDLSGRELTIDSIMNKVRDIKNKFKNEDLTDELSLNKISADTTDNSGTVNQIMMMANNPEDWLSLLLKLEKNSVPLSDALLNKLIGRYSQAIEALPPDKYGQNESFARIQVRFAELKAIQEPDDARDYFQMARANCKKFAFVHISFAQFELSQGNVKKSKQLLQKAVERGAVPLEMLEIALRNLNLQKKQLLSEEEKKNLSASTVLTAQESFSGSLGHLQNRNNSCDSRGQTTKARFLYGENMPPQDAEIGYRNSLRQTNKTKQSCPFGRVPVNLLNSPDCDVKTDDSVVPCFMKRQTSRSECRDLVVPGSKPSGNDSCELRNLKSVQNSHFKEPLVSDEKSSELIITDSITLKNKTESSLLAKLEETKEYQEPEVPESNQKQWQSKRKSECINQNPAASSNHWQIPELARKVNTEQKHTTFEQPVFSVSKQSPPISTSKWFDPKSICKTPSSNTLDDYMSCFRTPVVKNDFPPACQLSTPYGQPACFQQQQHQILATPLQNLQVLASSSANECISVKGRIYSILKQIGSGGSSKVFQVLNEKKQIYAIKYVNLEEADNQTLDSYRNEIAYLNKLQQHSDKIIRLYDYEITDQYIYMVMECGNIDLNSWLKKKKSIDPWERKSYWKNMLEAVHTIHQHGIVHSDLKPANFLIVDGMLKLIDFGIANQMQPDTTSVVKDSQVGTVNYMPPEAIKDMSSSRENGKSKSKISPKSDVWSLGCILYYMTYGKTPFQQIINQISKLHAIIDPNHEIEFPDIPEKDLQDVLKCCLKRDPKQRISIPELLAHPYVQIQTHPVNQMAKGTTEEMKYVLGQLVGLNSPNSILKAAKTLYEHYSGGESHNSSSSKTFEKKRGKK
# [15] = system: T6, Receptor-type tyrosine-protein kinase FLT3 (Homo sapiens), P36888 [D835Y]; conditions: at 1 µM
# T6 sequence (whole entry): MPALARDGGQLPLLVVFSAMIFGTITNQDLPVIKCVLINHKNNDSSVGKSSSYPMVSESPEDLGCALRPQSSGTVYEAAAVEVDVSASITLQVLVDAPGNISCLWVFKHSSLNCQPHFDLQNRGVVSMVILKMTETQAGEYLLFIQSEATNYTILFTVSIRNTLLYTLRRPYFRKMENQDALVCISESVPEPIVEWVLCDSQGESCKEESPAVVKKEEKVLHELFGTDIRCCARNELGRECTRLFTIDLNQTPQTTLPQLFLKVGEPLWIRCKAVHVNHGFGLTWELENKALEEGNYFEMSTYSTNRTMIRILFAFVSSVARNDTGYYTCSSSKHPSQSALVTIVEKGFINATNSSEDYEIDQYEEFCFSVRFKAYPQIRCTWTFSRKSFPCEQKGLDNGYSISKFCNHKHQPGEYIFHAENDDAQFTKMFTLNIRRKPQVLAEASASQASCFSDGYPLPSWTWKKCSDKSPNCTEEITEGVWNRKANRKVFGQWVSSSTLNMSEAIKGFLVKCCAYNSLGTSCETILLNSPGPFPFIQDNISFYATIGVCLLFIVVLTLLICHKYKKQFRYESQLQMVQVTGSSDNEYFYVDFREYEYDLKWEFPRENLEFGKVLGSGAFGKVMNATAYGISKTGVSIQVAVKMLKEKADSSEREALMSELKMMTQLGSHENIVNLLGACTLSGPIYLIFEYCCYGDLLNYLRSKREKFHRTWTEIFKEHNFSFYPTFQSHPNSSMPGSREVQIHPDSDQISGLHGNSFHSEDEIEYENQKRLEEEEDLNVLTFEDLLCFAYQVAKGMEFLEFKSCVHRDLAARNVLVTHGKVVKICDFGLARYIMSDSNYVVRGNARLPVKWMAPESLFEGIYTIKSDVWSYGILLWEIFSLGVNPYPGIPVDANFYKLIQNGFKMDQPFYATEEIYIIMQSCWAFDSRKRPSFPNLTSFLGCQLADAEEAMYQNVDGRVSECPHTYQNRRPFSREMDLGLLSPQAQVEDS
# [16] = biological target: Vascular endothelial growth factor receptor 3 (Homo sapiens) (UniProt P35916); conditions: at 0.1 µM
# [17] = biological target: Vascular endothelial growth factor receptor 3 (Homo sapiens) (UniProt P35916); conditions: at 1 µM
# [18] = biological target: Macrophage colony-stimulating factor 1 receptor (Homo sapiens) (UniProt P07333); conditions: at 0.1 µM
# [19] = biological target: Macrophage colony-stimulating factor 1 receptor (Homo sapiens) (UniProt P07333); conditions: at 1 µM
# [20] = biological target: Tyrosine-protein kinase Fyn (Homo sapiens) (UniProt P06241); conditions: at 0.1 µM
# Tyrosine-protein kinase Fyn (Homo sapiens), sequence (P06241 2-537 limits assumed): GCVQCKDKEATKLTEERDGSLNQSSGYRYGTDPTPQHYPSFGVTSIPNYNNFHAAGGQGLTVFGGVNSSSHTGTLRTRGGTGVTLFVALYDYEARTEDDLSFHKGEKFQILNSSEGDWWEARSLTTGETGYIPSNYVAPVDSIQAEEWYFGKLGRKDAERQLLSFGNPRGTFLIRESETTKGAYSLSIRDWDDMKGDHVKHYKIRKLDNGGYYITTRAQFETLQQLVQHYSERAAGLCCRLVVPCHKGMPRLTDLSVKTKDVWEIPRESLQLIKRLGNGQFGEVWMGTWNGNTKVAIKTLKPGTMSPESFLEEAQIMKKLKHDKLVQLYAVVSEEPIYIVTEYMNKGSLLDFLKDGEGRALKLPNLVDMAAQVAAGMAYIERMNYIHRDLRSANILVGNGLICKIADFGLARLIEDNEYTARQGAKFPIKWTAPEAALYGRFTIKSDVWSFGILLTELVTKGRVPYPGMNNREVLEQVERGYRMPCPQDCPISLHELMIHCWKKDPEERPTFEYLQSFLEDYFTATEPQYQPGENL
# Serine/threonine-protein kinase Nek6 (Homo sapiens), sequence (Q9HC98 whole entry): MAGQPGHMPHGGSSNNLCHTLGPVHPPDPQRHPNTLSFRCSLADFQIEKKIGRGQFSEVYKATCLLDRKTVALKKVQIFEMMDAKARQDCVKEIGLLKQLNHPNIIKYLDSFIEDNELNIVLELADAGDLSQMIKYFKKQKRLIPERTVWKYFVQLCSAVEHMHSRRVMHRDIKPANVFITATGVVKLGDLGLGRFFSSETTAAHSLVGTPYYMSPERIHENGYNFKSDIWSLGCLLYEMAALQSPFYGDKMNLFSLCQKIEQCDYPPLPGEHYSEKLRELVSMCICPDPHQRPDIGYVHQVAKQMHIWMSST
# Serine/threonine-protein kinase Nek7 (Homo sapiens), sequence (Q8TDX7 whole entry, looked up): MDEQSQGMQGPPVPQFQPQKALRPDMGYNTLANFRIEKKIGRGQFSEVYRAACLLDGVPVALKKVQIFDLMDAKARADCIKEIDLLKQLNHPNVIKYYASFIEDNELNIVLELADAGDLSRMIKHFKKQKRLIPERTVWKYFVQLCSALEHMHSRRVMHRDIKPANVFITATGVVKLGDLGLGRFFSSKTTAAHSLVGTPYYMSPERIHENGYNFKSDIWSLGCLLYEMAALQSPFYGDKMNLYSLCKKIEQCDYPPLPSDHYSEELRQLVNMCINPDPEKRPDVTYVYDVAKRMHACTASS
# Vascular endothelial growth factor receptor 3 (Homo sapiens), sequence (P35916 whole entry): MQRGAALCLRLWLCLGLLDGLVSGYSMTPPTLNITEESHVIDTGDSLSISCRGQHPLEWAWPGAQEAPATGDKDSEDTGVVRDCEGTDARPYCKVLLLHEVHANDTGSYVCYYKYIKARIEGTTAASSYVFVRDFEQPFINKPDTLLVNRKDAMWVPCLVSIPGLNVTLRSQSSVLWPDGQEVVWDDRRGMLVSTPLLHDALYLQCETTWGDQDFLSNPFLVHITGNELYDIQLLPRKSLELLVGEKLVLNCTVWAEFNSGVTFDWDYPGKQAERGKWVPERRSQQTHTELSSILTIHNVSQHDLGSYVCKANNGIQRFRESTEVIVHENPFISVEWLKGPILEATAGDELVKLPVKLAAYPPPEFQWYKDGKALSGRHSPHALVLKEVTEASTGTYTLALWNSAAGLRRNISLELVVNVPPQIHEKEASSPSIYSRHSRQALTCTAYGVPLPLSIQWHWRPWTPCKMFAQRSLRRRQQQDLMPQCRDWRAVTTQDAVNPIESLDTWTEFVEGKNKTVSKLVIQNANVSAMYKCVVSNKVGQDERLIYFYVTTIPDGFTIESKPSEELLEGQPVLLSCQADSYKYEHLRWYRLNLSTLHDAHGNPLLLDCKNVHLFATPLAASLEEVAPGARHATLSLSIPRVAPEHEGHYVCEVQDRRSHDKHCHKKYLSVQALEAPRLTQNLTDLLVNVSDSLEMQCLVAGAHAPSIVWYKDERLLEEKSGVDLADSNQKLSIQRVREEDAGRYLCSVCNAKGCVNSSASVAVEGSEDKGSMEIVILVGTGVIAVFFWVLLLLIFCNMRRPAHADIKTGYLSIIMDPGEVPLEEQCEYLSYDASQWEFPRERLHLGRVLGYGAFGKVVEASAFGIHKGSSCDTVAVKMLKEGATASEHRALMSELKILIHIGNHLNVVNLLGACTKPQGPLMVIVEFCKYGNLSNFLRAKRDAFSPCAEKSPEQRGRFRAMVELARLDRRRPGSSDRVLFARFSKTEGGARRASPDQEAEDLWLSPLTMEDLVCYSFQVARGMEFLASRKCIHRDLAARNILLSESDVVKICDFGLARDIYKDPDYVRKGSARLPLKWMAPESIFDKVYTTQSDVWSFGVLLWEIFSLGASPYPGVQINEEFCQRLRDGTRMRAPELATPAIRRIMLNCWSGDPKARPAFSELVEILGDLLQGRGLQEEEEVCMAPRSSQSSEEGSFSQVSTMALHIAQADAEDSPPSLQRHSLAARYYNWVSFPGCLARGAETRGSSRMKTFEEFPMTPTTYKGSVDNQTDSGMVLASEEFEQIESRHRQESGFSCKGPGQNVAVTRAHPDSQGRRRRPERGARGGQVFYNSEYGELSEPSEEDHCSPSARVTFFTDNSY
# Macrophage colony-stimulating factor 1 receptor (Homo sapiens), sequence (P07333 whole entry): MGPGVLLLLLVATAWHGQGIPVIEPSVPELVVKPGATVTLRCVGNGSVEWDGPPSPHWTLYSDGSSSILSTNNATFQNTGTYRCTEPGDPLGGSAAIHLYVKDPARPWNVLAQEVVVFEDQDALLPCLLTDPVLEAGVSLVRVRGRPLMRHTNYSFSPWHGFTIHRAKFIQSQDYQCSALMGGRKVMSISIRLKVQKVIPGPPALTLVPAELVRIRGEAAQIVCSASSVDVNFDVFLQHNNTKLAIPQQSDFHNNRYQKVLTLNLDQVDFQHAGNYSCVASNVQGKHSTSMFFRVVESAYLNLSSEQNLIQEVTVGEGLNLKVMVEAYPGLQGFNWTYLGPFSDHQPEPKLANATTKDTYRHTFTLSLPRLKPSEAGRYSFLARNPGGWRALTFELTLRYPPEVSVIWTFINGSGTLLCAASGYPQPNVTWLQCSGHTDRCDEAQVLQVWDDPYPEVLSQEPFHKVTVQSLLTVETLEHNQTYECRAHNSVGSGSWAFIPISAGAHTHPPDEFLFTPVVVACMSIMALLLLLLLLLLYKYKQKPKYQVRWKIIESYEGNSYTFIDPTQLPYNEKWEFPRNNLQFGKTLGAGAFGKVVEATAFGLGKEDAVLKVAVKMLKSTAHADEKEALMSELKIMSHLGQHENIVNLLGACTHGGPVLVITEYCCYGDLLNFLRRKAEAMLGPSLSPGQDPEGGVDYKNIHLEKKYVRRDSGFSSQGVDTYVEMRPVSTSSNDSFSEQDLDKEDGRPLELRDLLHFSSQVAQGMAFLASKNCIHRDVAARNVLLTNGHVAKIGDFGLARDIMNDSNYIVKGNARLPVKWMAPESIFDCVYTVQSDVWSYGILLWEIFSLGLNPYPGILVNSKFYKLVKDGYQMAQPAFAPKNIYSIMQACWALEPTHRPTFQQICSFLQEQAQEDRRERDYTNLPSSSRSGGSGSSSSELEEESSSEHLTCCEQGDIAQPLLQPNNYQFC
# Serine/threonine-protein kinase PLK1 (Homo sapiens), sequence (P53350 whole entry): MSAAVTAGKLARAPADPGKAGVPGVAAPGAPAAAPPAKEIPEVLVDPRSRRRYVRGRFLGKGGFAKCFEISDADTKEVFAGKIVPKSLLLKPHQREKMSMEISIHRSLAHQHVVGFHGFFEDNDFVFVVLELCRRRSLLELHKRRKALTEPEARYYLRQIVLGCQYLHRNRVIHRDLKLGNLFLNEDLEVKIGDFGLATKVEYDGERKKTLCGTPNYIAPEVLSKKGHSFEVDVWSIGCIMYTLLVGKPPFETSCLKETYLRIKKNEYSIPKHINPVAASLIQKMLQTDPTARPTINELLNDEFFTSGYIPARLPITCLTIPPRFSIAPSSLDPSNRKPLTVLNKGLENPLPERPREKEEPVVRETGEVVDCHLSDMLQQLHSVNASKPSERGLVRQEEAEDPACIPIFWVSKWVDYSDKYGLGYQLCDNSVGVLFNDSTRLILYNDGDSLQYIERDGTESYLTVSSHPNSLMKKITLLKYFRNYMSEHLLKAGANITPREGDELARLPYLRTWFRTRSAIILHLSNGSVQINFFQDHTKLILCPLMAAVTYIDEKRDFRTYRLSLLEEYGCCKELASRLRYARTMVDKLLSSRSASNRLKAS
SMILES,inhibition [1],inhibition [2],inhibition [3],inhibition [4],inhibition [5],inhibition [6],inhibition [7],inhibition [8],inhibition [9],inhibition [10],inhibition [11],inhibition [12],inhibition [13],inhibition [14],inhibition [15],inhibition [16],inhibition [17],inhibition [18],inhibition [19],inhibition [20]
COC(=O)c1sc(-n2cnc3cc(OC)c(OC)cc32)cc1OCc1ccccc1C(F)(F)F,8.59%,2.43%,0.28%,4.46%,3.83%,-0.01%,-1.32%,6.92%,4.66%,6.87%,7%,3.92%,14.4%,12.7%,0.96%,8.44%,50.2%,16.2%,60.9%,15.6%
Clc1ccc(-c2nn3ncccc3c2-c2ccnc(Nc3ccccc3)n2)cc1,-3.51%,1.79%,1.38%,2.53%,1.79%,2.55%,2.29%,2.07%,1.34%,5.9%,-3.71%,-9.28%,3.17%,3.63%,-0.74%,4.99%,16.2%,4.3%,32.3%,9.12%
Cc1cccc2c1NC(=O)/C2=N\Nc1ccc(S(N)(=O)=O)cc1,3.85%,1%,3.8%,2.64%,2.64%,2.04%,1.65%,2.43%,2.36%,4.06%,3.99%,0.77%,2.15%,1.78%,10.5%,3.59%,-0.85%,2.22%,7.87%,2.11%
